Experimental findings from PubChem BioAssay AID493001 (Johns Hopkins Ion Channel Center, 2010) are described below.

The campaign covered roughly 1,900 compounds. About 430 (23%) were called active.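 How the source made its calls: active means duplicate-averaged calcium rise in uninduced cells above buffer wells' mean plus 5 SD; inactive means the rest.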 Many of the other results were omitted from the sample, so actives are more common in it than they were.

The nature of this experiment: compound-evoked calcium rise in non-induced M3R cells, confirmation, artefact control for RGS4 inhibitor project, cell-based, HEK293 M3R, no carbachol, second counter-screen (AID 493001). The following applies: Fluo-4 calcium, at 10 µM; active compounds read high. Background: A counterscreen serves to expose hits that act by an unwanted route or on another target.
For the compound `CCN1C(=O)C(=Cc2c(C)n(CC(=O)NCC3CCCO3)c3ccccc23)C(=O)N(CC)C1=S` (centres undefined), the calcium response (agonist-mode artifact) is 13.5% (active).

As to `O=C(N/N=C/c1c(O)n(Cc2ccccc2)c(=O)[nH]c1=O)c1ccccc1`, the calcium response (agonist-mode artifact) entry was “inactive”.

Consider `O=C1NC(=O)N(Cc2ccco2)C(=O)/C1=C\c1ccc(-c2ccc(F)cc2)o1`, for which the calcium response (agonist-mode artifact) was 152% (active).

As to `Cc1ccc2c(c1)=C/C(=C\c1c(O)[nH]c(=O)[nH]c1=O)C(=O)N=2`, the calcium response (agonist-mode artifact) entry is “inactive”.
